The structures appear in SMILES notation.

Chain of Torsin-1A-interacting protein 1 (Homo sapiens) (Q5JTV8 whole entry, looked up): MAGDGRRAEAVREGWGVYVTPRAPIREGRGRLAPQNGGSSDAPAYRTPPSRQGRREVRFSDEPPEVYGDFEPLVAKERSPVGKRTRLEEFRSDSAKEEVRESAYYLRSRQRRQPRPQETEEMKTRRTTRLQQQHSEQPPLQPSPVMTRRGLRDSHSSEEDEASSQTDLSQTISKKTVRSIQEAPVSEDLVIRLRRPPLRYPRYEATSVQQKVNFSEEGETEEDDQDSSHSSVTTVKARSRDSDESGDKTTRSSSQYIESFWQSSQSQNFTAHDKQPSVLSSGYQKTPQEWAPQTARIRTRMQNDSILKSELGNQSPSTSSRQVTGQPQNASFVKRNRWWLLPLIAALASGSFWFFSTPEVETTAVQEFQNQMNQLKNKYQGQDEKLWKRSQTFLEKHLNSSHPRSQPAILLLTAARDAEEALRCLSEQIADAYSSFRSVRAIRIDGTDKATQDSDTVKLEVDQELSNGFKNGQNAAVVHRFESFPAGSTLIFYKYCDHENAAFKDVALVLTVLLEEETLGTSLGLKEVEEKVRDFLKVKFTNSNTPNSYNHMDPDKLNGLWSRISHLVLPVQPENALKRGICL

The test concerns the target Torsin-1A-interacting protein 1 (Homo sapiens) (UniProt Q5JTV8). Put plainly: compound microarray binding of lysate hLAP1 – cell lysate, small-molecule microarray, COS7 lysate, 635/667 nm fluorescence, primary screen (AID 1116). The conditions noted are these: 635 nm fluorescence, higher = more signal.
`CCOC(=O)[C@H](Cc1ccccc1)NC(=O)CCC1CC(OC(=O)NCCc2ccc(F)cc2)CC2(CCCC(COC(=O)NCc3cccc(C(F)(F)F)c3)O2)O1` (stereo partly specified) showed a composite z-score of 0.109.

In turn, `C[C@H]1CC[C@@H](C(=O)O)N[C@@H]1c1ccc(C#Cc2ccccc2)cc1` showed a composite z-score of 0.666.

As to `C[C@H]1CC[C@H]2C(=O)OC(COc3ccc(C(C)(C)C)cc3)CN2[C@@H]1c1ccc(Br)cc1` (stereo partly specified), the composite z-score amounted to 0.0437.

In turn, `OC[C@H]1O[C@H](C#Cc2ccccc2)C=C[C@@H]1O` showed a composite z-score of -0.0177.

The compound `CC(C)(C)N1C(=O)[C@H]2[C@H]3[C@H](O)[C@H](O)CC(=NOC[C@@H](O)COCc4ccco4)[C@@H]3CC[C@H]2C1=O` yielded a composite z-score of 1.45.

Compound `COC(=O)[C@H](C)NC(=O)CCC1CC(OC(=O)NCc2ccc3c(c2)OCO3)CC2(CCCC(COC(=O)NCc3ccccc3)O2)O1` (stereo partly specified) displayed a composite z-score of 0.179.

For the compound `O=C1[C@H]2[C@H]3[C@H](O)[C@H](O)CC(=NOC[C@@H](O)COCc4ccco4)[C@@H]3CC[C@H]2C(=O)N1Cc1ccccc1`, the composite z-score was found to be 0.77.

In the case of `COc1ccc(COC(=O)NN=C2C[C@@H](O)[C@@H](O)[C@@H]3[C@@H]4C(=O)N(C5CCCCC5)C(=O)[C@@H]4CC[C@@H]23)cc1`, the composite z-score was -0.011.

`CC(=O)OC[C@H]1O[C@@H](ON=C(C)CCN2CCCCc3nc(C)c(C)cc32)[C@H](OC(C)=O)[C@@H](OC(C)=O)[C@@H]1OC(C)=O` registered a composite z-score of 0.479.

`CCOC(=O)[C@H](CC(C)C)NC(=O)CCC1CC(OC(=O)NCc2ccc3c(c2)OCO3)CC2(CCCC(COC(=O)NCCOC)O2)O1` (stereo partly specified) yielded a composite z-score of 0.956.

Compound `CO[C@H]1COC(=O)[C@H](C)COC(=O)[C@@H](OCc2ccccc2)C=C[C@@H]1C` gave a composite z-score of -0.149.

In the case of `CCOC(=O)[C@H](Cc1ccccc1)NC(=O)CCC1CC(OC(=O)NCc2cccc3ccccc23)CC2(CCCC(COC(=O)NCCOc3ccccc3)O2)O1` (stereo partly specified), the composite z-score worked out at 0.166.

`CCc1cc2c(nc1CC)CCN(CCC(C)=NOC[C@@H](C)[C@H](OCc1ccccc1)C(C)C)C2` showed a composite z-score of -0.667.

For the compound `O=C1CCCC=C1C(O)C1CCCCC1` (stereo unspecified), the composite z-score is -0.207.

As for `CC(C)=CCCC(C)=CCON=C1C[C@@H](O)[C@@H](O)[C@@H]2[C@@H]3C(=O)N(Cc4ccc5c(c4)OCO5)C(=O)[C@@H]3CC[C@@H]12`, the composite z-score stood at 0.999.

`CC(C)=CCCC(C)=CCON=C1[C@H]2CCn3c(=O)n(-c4ccccc4)c(=O)n3[C@H]2[C@H](O)[C@@H]2O[C@H]12` returned a composite z-score of 0.458.

`C=CCOCC1CN2[C@@H](CC[C@@H](C)[C@@H]2c2ccc(Br)cc2)C(=O)O1` (stereo partly specified): the composite z-score is 0.0323.

The compound `CCCC[C@H]1CN2[C@@H](CC[C@@H](C)[C@@H]2c2ccc(Br)cc2)C(=O)O1` had a composite z-score of 0.755.

As for `CC(C)CON=C1[C@H]2CCn3c(=O)n(C)c(=O)n3[C@H]2[C@H](O)[C@@H]2O[C@H]12`, the composite z-score amounted to 0.18.

With `O=C1C=C[C@@H](O)[C@@H]2[C@@H]3C(=O)N(c4cccc(Oc5ccccc5)c4)C(=O)[C@@H]3CC[C@@H]12`, the composite z-score was found to be 0.503.

Compound `Cc1cc(C)c(-c2cc([C@H](C)ON=C[C@@H](C)[C@H](OCc3ccccc3)C(C)C)on2)c(C)c1` showed a composite z-score of -0.601.

With `C[C@@H]1C=CCC(=O)OC[C@H](C)C(=O)N[C@@H](Cc2ccccc2)C(=O)OC1`, the composite z-score is -0.232.

`CCOC(=O)NN=C1C[C@@H](O)[C@@H](O)[C@@H]2[C@@H]3C(=O)N(C[C@@H]4CCCO4)C(=O)[C@@H]3CC[C@H]12`: the composite z-score stood at 0.998.

Consider `COc1ccc(-c2cnnc(CCCn3ccnc3-c3ccccc3)n2)cc1`, for which the composite z-score is 0.917.

As to `CCOC(=O)[C@H](Cc1ccccc1)NC(=O)CCC1CC(OC(=O)NCc2ccc3c(c2)OCO3)CC2(CCCC(COC(=O)NCCc3ccc(Cl)cc3)O2)O1` (stereo partly specified), the composite z-score is -0.0764.

As for `CCO[C@H](c1cc(OC)cc([N+](=O)[O-])c1OC)[C@H](C)[C@@H](OC)[C@H](C)C=CCC(=O)OC`, the composite z-score is -0.0844.

In the case of `CCN(CC)CC(O)CN1CCCCc2nc(C)c(C)cc21` (stereo unspecified), the composite z-score came out at 0.579.

Turning to `O=C1CCCC=C1C(O)c1ccc([N+](=O)[O-])cc1` (stereo unspecified), the composite z-score amounted to 0.315.

`CCOC(=O)[C@H](Cc1ccccc1)NC(=O)CCC1CC(OC(=O)NCCc2ccc(F)cc2)CC2(CCCC(COC(=O)NCCOc3ccccc3)O2)O1` (stereo partly specified) showed a composite z-score of 0.306.

As to `COC(=O)[C@H](Cc1ccccc1)NC(=O)[C@@H](C)CO`, the composite z-score was 0.763.

`CCOC(=O)CCN1C(=O)[C@H]2[C@H]3[C@H](O)[C@H](O)CC(=NOCC=C(C)CCC=C(C)C)[C@H]3CC[C@H]2C1=O` yielded a composite z-score of -0.393.

For `O=C1[C@H]2[C@H]3[C@H](O)[C@H](O)CC(=NO[C@@H]4O[C@H](CO)[C@@H](O)[C@H](O)[C@H]4O)[C@H]3CC[C@H]2C(=O)N1c1ccc(F)cc1F`, the composite z-score is -0.267.

`O=C1[C@H]2[C@H]3[C@H](O)[C@H](O)CC(=NOCc4ccccc4)[C@@H]3CC[C@H]2C(=O)N1c1cccc(Oc2ccccc2)c1` displayed a composite z-score of 0.902.

In turn, `O=C1C2=CC[C@H]3C(=O)N(C[C@@H]4CCCO4)C(=O)[C@H]3[C@H]2[C@H](O)[C@@H]2O[C@H]12` yielded a composite z-score of 0.518.

In the case of `CCOC(=O)[C@H](CC(C)C)NC(=O)CCC1CC(OC(=O)NCc2ccc3c(c2)OCO3)CC2(CCCC(COC(=O)NCc3ccccc3)O2)O1` (stereo partly specified), the composite z-score stood at 0.137.

For the compound `CON=C(C)CCN1CCCc2nc(C)c(C)cc21`, the composite z-score came out at 0.501.

The values are drawn from PubChem BioAssay.
